# Measurements taken from ChEMBL document CHEMBL5598561, “ASAP - In vitro binding kinetics” (2024).
# Target: Nonstructural protein 3 (Zika virus) (UniProt A0A024AXB9)
# Details: PRVABC59, Concentration 10.0 uM
# Nonstructural protein 3 (Zika virus), sequence (A0A024AXB9 as listed by the source): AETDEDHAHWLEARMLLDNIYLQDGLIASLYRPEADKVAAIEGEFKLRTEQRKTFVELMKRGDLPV
compound,measurement,setting,value
Cc1ccc(C(=O)Nc2ccc3c(c2)CNC3)c2[nH]ncc12,pKD,"Immobilization level 10000.0 pg/mm2, Rmax 28.0 pg/mm2, ka 287009.784 M-1s-1, kd 5.44 1/s",4.72
same,pKD,"Immobilization level 12000.0 pg/mm2, Rmax 65.0 pg/mm2, ka 163548.417 M-1s-1, kd 3.844 1/s",4.63
same,pKD,"Immobilization level 13000.0 pg/mm2, Rmax 48.0 pg/mm2, ka 218448.051 M-1s-1, kd 4.78 1/s",4.66
O=C(Nc1ccc(C2CNC2)cc1)c1cc(Cl)cc2[nH]ncc12,pKD,"Immobilization level 10000.0 pg/mm2, Rmax 37.0 pg/mm2, ka 291088.891 M-1s-1, kd 2.184 1/s",5.12
same,pKD,"Immobilization level 12000.0 pg/mm2, Rmax 69.0 pg/mm2, ka 224213.878 M-1s-1, kd 1.69 1/s",5.12
same,pKD,"Immobilization level 13000.0 pg/mm2, Rmax 34.0 pg/mm2, ka 337518.302 M-1s-1, kd 1.709 1/s",5.3
Cc1cc(CN)cc(NC(=O)c2cc(Cl)cc3[nH]ncc23)c1,pKD,"Immobilization level 10000.0 pg/mm2, Rmax 32.0 pg/mm2, ka 317735.356 M-1s-1, kd 1.709 1/s",5.27
same,pKD,"Immobilization level 12000.0 pg/mm2, Rmax 41.0 pg/mm2, ka 352403.171 M-1s-1, kd 1.092 1/s",5.51
same,pKD,"Immobilization level 13000.0 pg/mm2, Rmax 26.0 pg/mm2, ka 657032.757 M-1s-1, kd 1.65 1/s",5.6
Cc1cccc(CNc2ccc(Cl)cc2C(=O)Nc2ccc3c(c2)CNC3)n1,pKD,"Immobilization level 10000.0 pg/mm2, Rmax 24.0 pg/mm2, ka 19887.988 M-1s-1, kd 1.214 1/s",4.21
same,pKD,"Immobilization level 12000.0 pg/mm2, Rmax 8.0 pg/mm2, ka 63837.388 M-1s-1, kd 0.552 1/s",5.06
same,pKD,"Immobilization level 13000.0 pg/mm2, Rmax 43.0 pg/mm2, ka 14963.881 M-1s-1, kd 1.059 1/s",4.15
N[C@H]1CCc2cc(NC(=O)c3cc(Cl)cc4[nH]ncc34)ccc21,pKD,"Immobilization level 12000.0 pg/mm2, Rmax 40.0 pg/mm2, ka 202508.522 M-1s-1, kd 3.352 1/s",4.78
same,pKD,"Immobilization level 13000.0 pg/mm2, Rmax 32.0 pg/mm2, ka 287481.012 M-1s-1, kd 4.268 1/s",4.83
NCc1cc(NC(=O)c2cc(Cl)cc(NC(=O)OCc3ccccc3)c2)cc(C2=CC[C@H](C(=O)O)C2)c1,pKD,"Immobilization level 5500.0 pg/mm2, Rmax 9.0 pg/mm2, ka 171424.656 M-1s-1, kd 2.389 1/s",4.86
O=C(Nc1ccc2c(c1)CNC2)c1cc(=O)[nH]c2c(F)cccc12,pKD,"Immobilization level 4900.0 pg/mm2, Rmax 18.0 pg/mm2, ka 230791.194 M-1s-1, kd 7.379 1/s",4.5
same,pKD,"Immobilization level 5500.0 pg/mm2, Rmax 21.0 pg/mm2, ka 297955.59 M-1s-1, kd 8.334 1/s",4.55
O=C(Nc1ccc2c(c1)CNC2)c1c[nH]c2ncc(F)cc12,pKD,"Immobilization level 5500.0 pg/mm2, Rmax 31.0 pg/mm2, ka 181164.217 M-1s-1, kd 6.639 1/s",4.44
Cc1ccc(C(C)C)c(C(=O)Nc2ccc3c(c2)CNC3)c1,pKD,"Immobilization level 10000.0 pg/mm2, Rmax 25.0 pg/mm2, ka 195679.525 M-1s-1, kd 7.321 1/s",4.43
same,pKD,"Immobilization level 12000.0 pg/mm2, Rmax 28.0 pg/mm2, ka 382623.73 M-1s-1, kd 5.226 1/s",4.87
same,pKD,"Immobilization level 13000.0 pg/mm2, Rmax 25.0 pg/mm2, ka 300897.372 M-1s-1",4.69
O=C1Cc2c(cccc2C(=O)Nc2ccc3c(c2)CNC3)N1,pKD,"Immobilization level 3900.0 pg/mm2, Rmax 48.0 pg/mm2, ka 37165.995 M-1s-1, kd 0.04 1/s",5.97
same,pKD,"Immobilization level 5500.0 pg/mm2, Rmax 106.0 pg/mm2, ka 18457.516 M-1s-1, kd 0.041 1/s",5.65
O=C(NC1CCOCC1)[C@H](Nc1ccc2c(c1)CNC2)c1cc(Cl)cc(C2CC2)c1,pKD,"Immobilization level 10000.0 pg/mm2, Rmax 26.0 pg/mm2, ka 616891.885 M-1s-1, kd 0.14 1/s",6.64
same,pKD,"Immobilization level 12000.0 pg/mm2, Rmax 48.0 pg/mm2, ka 284907.141 M-1s-1, kd 0.112 1/s",6.4
same,pKD,"Immobilization level 13000.0 pg/mm2, Rmax 35.0 pg/mm2, ka 474880.78 M-1s-1, kd 0.123 1/s",6.59
CCS(=O)(=O)c1ccc(Cl)cc1C(=O)Nc1ccc2c(c1)CNC2,pKD,"Immobilization level 12000.0 pg/mm2, Rmax 28.0 pg/mm2, ka 273415.174 M-1s-1, kd 3.732 1/s",4.87
O=C(Nc1ccc2c(c1)CNC2)c1nccc2[nH]ncc12,pKD,"Immobilization level 12000.0 pg/mm2, Rmax 10.0 pg/mm2, ka 215121.382 M-1s-1, kd 2.565 1/s",4.92
N#Cc1cc(Cl)cc([C@H](C#N)Nc2ccc3c(c2)CNC3)c1,pKD,"Immobilization level 10000.0 pg/mm2, Rmax 24.0 pg/mm2, ka 238302.252 M-1s-1, kd 1.184 1/s",5.3
same,pKD,"Immobilization level 12000.0 pg/mm2, Rmax 44.0 pg/mm2, ka 146250.163 M-1s-1, kd 0.612 1/s",5.38
same,pKD,"Immobilization level 13000.0 pg/mm2, Rmax 28.0 pg/mm2, ka 315015.409 M-1s-1, kd 0.863 1/s",5.56
O=C(Nc1ccc2c(c1)CNC2)c1cccc(-c2cnco2)c1,pKD,"Immobilization level 12000.0 pg/mm2, Rmax 4.0 pg/mm2, ka 566629.865 M-1s-1, kd 1.936 1/s",5.47
